Bioassay records from PubChem BioAssay.
Most compounds without a hit are left out; they make up all but 3.4% or so of the library.
MITF inh – inhibitors of human MITF. inhibition, % at 2.6 µM. 650,000 tested, 0.91% active. AlphaScreen MITF homodimerization, bead proximity signal; in the data active = inhibition above about 50%
Target sequence (O75030 whole entry, looked up): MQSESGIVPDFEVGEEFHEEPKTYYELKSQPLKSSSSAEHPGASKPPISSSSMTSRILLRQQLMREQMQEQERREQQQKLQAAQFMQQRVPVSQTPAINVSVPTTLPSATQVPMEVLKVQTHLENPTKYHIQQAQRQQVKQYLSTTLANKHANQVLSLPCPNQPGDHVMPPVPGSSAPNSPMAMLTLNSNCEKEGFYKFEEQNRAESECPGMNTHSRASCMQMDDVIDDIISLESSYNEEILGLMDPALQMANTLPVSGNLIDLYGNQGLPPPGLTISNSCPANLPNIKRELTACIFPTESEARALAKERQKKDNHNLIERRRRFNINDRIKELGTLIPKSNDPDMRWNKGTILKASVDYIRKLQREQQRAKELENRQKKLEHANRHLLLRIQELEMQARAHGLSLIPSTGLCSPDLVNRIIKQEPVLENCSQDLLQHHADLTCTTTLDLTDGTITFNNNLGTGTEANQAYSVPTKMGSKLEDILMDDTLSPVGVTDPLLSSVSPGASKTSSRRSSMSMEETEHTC
TEAD-YAP inh – TEAD-YAP interaction inhibition. HEK-TIYL cells, TEAD-Gal4/YAP UAS-luciferase luminescence. 640,000 tested, 1.4% active. inhibition, % at 9.12 µM; in the data active = inhibition above about 32%
GPR151 ag – activators of human GPR151; PathHunter beta-arrestin GPR151 cells, luminescence; activation, % at 11.2 µM; 650,000 tested, 1% active; AID 1508602; in the data active = activation above about 4.9%
FBW7 activator – human FBW7 E3 ligase activation, primary screen. AlphaScreen FBW7–phospho-cyclin E peptide binding, activator screen. normalized activity (activation), % at 26.1 µM. 650,000 tested, 0.13% active; in the data active = normalized activity above about 1.9%;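 note: purified mutant Fbw7 with reduced substrate affinity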
GPR151 conf act – human GPR151 activation, confirmation screen. shares compounds with GPR151 ag. GPR151 PathHunter beta-arrestin cells, luminescence, 90 min; % of EA-reagent control over plate median. activation, % at 11.2 µM. 6,700 tested, under 10 active. AID 1508609;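 active = mean percent activation across replicates above the confirmation screen cutoff of 4.91%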
GPR119 ag – counter-screen for GPR151 activators: effect on human GPR119. activation, % at 11.2 µM. 6,700 tested, 0.3% active. GPR119 PathHunter beta-arrestin cells, luminescence, 90 min; 0 = compound-well median, 100 = enzyme-acceptor control. shares compounds with GPR151 ag;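 active = mean percent activation in the counterscreen above 29.09%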;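 note: counterscreen on off-target GPR119 to flag nonselective hits from the GPR151 activator screen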
Of the large screens only hits and unclear results are named; the others gave an inactive call (follow-up assays come after a bar, where shown); ! = a repeat was not active.

COc1ccccc1Cn1c(SCC(=O)c2ccc(Br)cc2)nc2ccccc2c1=O	none
O=C(NCC1CCC2(CCN(C(=O)c3ccncc3)CC2)O1)c1ccc2[nH]ccc2c1 (configuration not stated)	GPR151 ag 8.0 | GPR151 conf act inactive | GPR119 ag inactive
Cc1ccc(C2=N/C(=C/c3ccc([N+](=O)[O-])cc3)C(=O)O2)cc1	GPR151 ag 7.9 | GPR151 conf act inactive | GPR119 ag inactive
CCCN1C(=O)/C(=C/c2ccc(OC)cc2)SC1=S	none
CCNc1nc(C)cc(NCc2cccc(C(F)(F)F)c2)n1	none
COC1C(OC(N)=O)C(O)C(Oc2ccc3c(O)c(NC(=O)c4ccc(O)c(CC=C(C)C)c4)c(=O)oc3c2C)OC1(C)C (configuration not stated)	GPR151 ag 6.6! | GPR151 conf act inactive | GPR119 ag inactive
CCC[C@@H]1NC(=O)[C@@H]2C[C@H](NCc3cc(C)ccc3F)CN2C1=O	GPR151 ag 9.4 | GPR151 conf act inactive | GPR119 ag inactive
CCOc1ccc(N2CC(C(=O)Nc3ccc(Br)cc3CC)CC2=O)cc1 (configuration not stated)	GPR151 ag 4.9 | GPR151 conf act inactive | GPR119 ag inactive
COc1ccc(CCNc2nc(NC(C)(C)CO)nc(N3CCCC3)n2)cc1OC	none
Cc1cc(NS(=O)(=O)c2ccc(NC(=O)c3csc4c3CCCC4)cc2)no1	none
CCC(Sc1nc(NCCOC)c2ccccc2n1)C(=O)NCc1cccnc1 (configuration not stated)	none
COC(=O)c1c(NC(=O)CCCOc2ccc(C(C)(C)C)cc2)sc2c1CCC2	none
O=C(Nc1nnc(N2CCCC2)s1)Nc1ccc(Br)cc1F	GPR151 ag 5.6 | GPR151 conf act inactive | GPR119 ag inactive
Cc1cc(S(=O)(=O)N2CCN(C)CC2)c(C)cc1Cl	GPR151 ag 5.3 | GPR151 conf act inactive | GPR119 ag inactive
CC[n+]1cccc2ccc3cccnc3c21	none
CCCOc1ccc(C(=O)Nc2nc3ccccc3s2)cc1	none
COc1ccccc1-c1nnc2sc(-c3ccc4c(c3)OCCO4)nn12	TEAD-YAP inh 53, GPR151 ag 5.7 | GPR151 conf act inactive | GPR119 ag inactive
COC(=O)CSc1nnc(C)n1-c1ccc(N(C)C)cc1	GPR151 ag 5.6 | GPR151 conf act inactive | GPR119 ag inactive
Cc1ccc(N(CC(=O)NC2CC3CCC2C3)S(C)(=O)=O)cc1Cl (configuration not stated)	none
O=C(NC1CC1)c1ccc(-c2nc(NCCN3CCOCC3)c3ncn(Cc4ccc(C(F)(F)F)cc4)c3n2)cc1	none
CCN(CC)S(=O)(=O)c1ccc(NC(=O)COc2ccc(C(C)(C)C)cc2)cc1	none
Cc1ccc(C(=O)CC(=O)C(=O)Nc2ncccc2O)c(C)c1	GPR151 ag 8.3 | GPR151 conf act inactive | GPR119 ag inactive
COc1ccc(C(=O)NC(c2ccccc2OC)c2cc(Cl)c3cccnc3c2O)cc1 (configuration not stated)	none
CCN1CCSc2ccc(C(=O)NCC3CCCO3)cc21 (configuration not stated)	GPR151 ag 8.1 | GPR151 conf act inactive | GPR119 ag inactive
CCOc1cccc2sc(N(CCN(C)C)C(=O)c3cc(Cl)ccc3[N+](=O)[O-])nc12	GPR151 ag 7.1 | GPR151 conf act inactive | GPR119 ag inactive
O=C1CC(N2CCN(C3CCCCC3)CC2)C(=O)N1c1ccc(Cl)cc1 (configuration not stated)	GPR151 ag 6.8 | GPR151 conf act inactive | GPR119 ag inactive
CCOc1ccc(/C=C2\SC(=S)N(C(CC)C(=O)O)C2=O)cc1 (configuration not stated)	GPR151 ag 6.0 | GPR151 conf act inactive | GPR119 ag inactive
COc1ccc(C(NC(C)=O)c2cc([N+](=O)[O-])c3cccnc3c2O)cc1 (configuration not stated)	none
Nc1nonc1C(=O)N/N=C\c1ccc(O)c(O)c1	none
CCOC(=O)C1(Cc2ccccc2C(F)(F)F)CCN(C(=O)Cc2nonc2C)CC1	none
COc1ccc2c(c1)O/C(=C\c1ccc(OC)c(OC)c1)C2=O	GPR151 ag 5.5 | GPR151 conf act inactive | GPR119 ag inactive
CC(C)c1ccc(NC(=O)C(c2ccccc2)N(C)C(=O)c2ccc(=O)[nH]c2)cc1 (configuration not stated)	GPR151 ag 8.7 | GPR151 conf act inactive | GPR119 ag inactive
CC(C)CCNC(=O)c1noc2c1COc1ccccc1-2	GPR151 ag 6.6 | GPR151 conf act inactive | GPR119 ag inactive
O=S(=O)(NCc1cccnc1)c1ccc(Cl)cc1	none
COc1ccc(S(=O)(=O)N2CCC(C)CC2)cc1OC	none
O=C1CCCC2=C1C(c1ccccc1Cl)n1nc(-c3ccc(O)cc3)nc1N2 (configuration not stated)	none
COc1cc(CNc2ccc3ncc(-c4cccnc4)n3n2)cc(OC)c1OC	GPR151 ag 7.8 | GPR151 conf act inactive | GPR119 ag inactive
C=CCOc1ccc(CNC2CCCC2)cc1OC	GPR151 ag 5.7 | GPR151 conf act inactive | GPR119 ag inactive
O=C(NCCCN1CCOCC1)c1cc(S(=O)(=O)N2CCOCC2)ccc1Sc1ccc(Br)cc1	GPR151 ag 5.6 | GPR151 conf act inactive | GPR119 ag inactive
CN1CCN(C(=O)c2cc(S(=O)(=O)N3CCCCC3)c[nH]2)CC1	GPR151 ag 5.3 | GPR151 conf act inactive | GPR119 ag inactive
O=S(=O)(c1ccc(S(=O)(=O)n2cnc3ccccc32)cc1)N1CCCC1	GPR151 ag 6.0 | GPR151 conf act inactive | GPR119 ag inactive
COc1cc(/C=C(\C#N)c2nc3ccccc3[nH]2)ccc1Oc1ccc(C(F)(F)F)cc1[N+](=O)[O-]	none
Cc1cc(C)c(C#N)c(Oc2cccc(NC(=O)COc3ccc(Cl)cc3Cl)c2)n1	none
O=C(COc1nc2ccccc2s1)n1c2ccccc2c2ccccc21	none
O=C(O)CCC(=O)NCc1cccnc1	GPR151 ag 7.5 | GPR151 conf act inactive | GPR119 ag inactive
Cc1ccc(NC(=O)c2cc3c(=O)n4ccccc4nc3n2C)cc1F	GPR151 ag 5.6 | GPR151 conf act inactive | GPR119 ag inactive
CC1(C)CC(=O)C(C=NCCc2cccc(Cl)c2)=C(O)C1	GPR151 ag 5.4 | GPR151 conf act inactive | GPR119 ag inactive
O=C1COc2ccc(-c3ccncc3)cc2N1	none
CC(=O)Nc1cc(N2C(=O)C3C4C=CC(C4)C3C2=O)ccc1Cl (configuration not stated)	none
CCOC(=O)CNC(=O)c1sc2ncn(C)c(=O)c2c1C	none
O=C(Nc1c(-c2cccs2)nc2ccccn12)c1cc(Br)ccc1Cl	none
Cc1noc(C)c1COC(=O)CCc1ccc(S(=O)(=O)N2CCCCC2)cc1	GPR151 ag 5.0 | GPR151 conf act inactive | GPR119 ag inactive
CC(C)(C)C(=O)[C@H]1[C@H](c2cccc(Cl)c2)C(C#N)(C#N)[C@@H]2c3ccccc3C=CN21	none
O=C(COc1ccc(Cl)cc1)Nc1ccc2c(c1)C(=O)N(c1ccccc1)C2=O	GPR151 ag 11.2 | GPR151 conf act inactive | GPR119 ag inactive
